# In the library only some 2.3% were active in any assay of this set; here they are far more common.
# uPA surface inh: cell surface uPA generation inhibition | hit rate 0.31% among 330,000 | Potency, µM (top dose mostly 38.3 µM), without a hit: top-dose activity change, negative = inhibition, actives largely listed as inhibitors | cell surface uPA generation assay, qHTS; active = well fitted inhibition curve with a large enough effect; inconclusive = small, poorly fitted or top-dose-only effect; inactive = no such curve, though single readings can be large or run the other way; tested in mouse RAW 264.7 cells; also: % is scaled to controls: 0 for no effect and ±100 for the full control effect; nearly all actives have a fitted effect of over 55% in size
# BCR signal inh: chronic active BCR signaling inhibition | Potency, µM (titrated, usually from 46.1 µM), for inactives: top-dose activity change, negative = inhibition, most hits filed as inhibitors | AID 493014 | ABC-DLBCL IkBa-CBG/CBR reporter, luminescence ratio, 4 h | hit rate 0.05% among 340,000; active = well fitted inhibition curve with a large enough effect in the signal ratio, with a control signal flat, not every such curve was filed as active; inconclusive = small, poorly fitted or top-dose-only effect, or effect the other way, or a change in a side signal; the % refers to the signal ratio;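 also: plate controls were basal doxycycline-induced cells for no effect and cells given 10 µM MG132 for full effect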
#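 TMD8 human ABC-DLBCL cells with doxycycline-inducible IκBα–green luciferase fusion and unfused red luciferase, in 0.5% FBS medium; compounds up to 46 uM, 4 h at 37C. Green/red luminescence ratio, filter-overlap corrected, fitted to concentration-response curves.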
# TDP-43 yeast inh: inhibitors of TDP-43 toxicity in yeast | TDP-43 expressing yeast growth rescue, BacTiter-Glo, 24 h | Potency, µM (doses to about 46.1 µM), for inactives: at the highest dose growth rescue (activation), hits mostly activators | hit rate 1.8% among 410,000 | AID 652104; also: % of control where 0% means no effect; nearly all actives have a fitted effect of over 50% in size
#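 Growth rescue of TDP-43-toxic yeast measured as ATP luminescence (BacTiter-Glo). Cells grown to mid-log in raffinose, induced in galactose at OD600=0.02, exposed to compound 24 hr at 30 deg C.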
# Abeta rescue: compounds reversing amyloid beta toxicity in yeast; yeast expressing A-beta42, growth rescue, OD600, 48 h; response scale: 0% DMSO, 100% iron-clioquinol control; hit rate 0.063% among 410,000; AID 1347071; Potency, µM (top dose mostly 46.1 µM), most hits filed as activators; also: nearly all actives have a fitted effect of over 55% in size
#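 Yeast growth medium received pinned compounds, then yeast cells expressing toxic A-beta were added; plates incubated at 30 C for 48 hr. Growth read as absorbance at 600 nm, normalized to DMSO and equimolar FeCl3 plus clioquinol controls.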
# aSyn rescue: alpha-synuclein toxicity inhibition in yeast; hit rate 0.14% among 370,000; Yeast expressing alpha-synuclein, growth rescue, BacTiter-Glo, 24 h; AID 652106; Potency, µM (top dose mostly 46.1 µM), for inactives: top-dose growth rescue (activation), actives largely listed as activators; also: % of control where 0% means no effect; nearly all actives have a fitted effect of over 65% in size
#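 Readout is rescue of growth in alpha-synuclein-expressing yeast, so inhibitors of toxicity appear as activators. Growth after 24 hr at 30 deg C in galactose medium is quantified by luminescence.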
# FUS suppressor: suppressors of FUS proteinopathy in yeast; S. cerevisiae FUS-expressing, growth rescue, OD600, 24 h; AID 1347120; Potency, µM (titrated, usually from 76.6 µM), most hits filed as activators; hit rate 0.24% among 390,000;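 also: plate controls were DMSO vehicle for no effect and reference control for full effect; nearly all actives have a fitted effect of over 55% in size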
#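 Absorbance at 600 nm, taken 24hr after compound addition, measured rescue of FUS-yeast growth at 30C. Induction used 2% galactose with seeding at OD 0.005. Controls: CP55940 from 92uM final, DMSO only.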
# The depositor's hits bear a star; i = inactive; u = inconclusive; x = no result shown; [ ] = remark or other dose. Unless noted, calls follow the shape of the dose curve; as a rule, active = well fitted curve in the direction sought with a large enough effect; inconclusive = small, poorly fitted or top-dose-only effect, or another doubt; inactive = no such curve, though single readings can be large; an effect the other way counts as inactive or inconclusive. Potency is read from the fitted curve at half-maximal effect.
SMILES,uPA surface inh,BCR signal inh,TDP-43 yeast inh,Abeta rescue,aSyn rescue,FUS suppressor
O=C1Nc2ccccc2Oc2cc([N+](=O)[O-])cc(Oc3ccccc3)c21,-6%,u,-29%,i,-3%,x
COc1ccc(OC)c(-c2noc(N3CCN(c4ccc(Cl)cc4)CC3)n2)c1,x,x,11µM*,i,x,i
Cc1csc(NC(=O)c2cc(-c3ccccc3)nc3ccccc23)n1,4%,u,18µM*,i,2%,x
Cc1cccc(C)c1NC(=O)C(c1ccccc1F)n1c(=O)c(-c2cc3ccccc3[nH]2)nc2ccccc21 (stereo unspecified),x,x,63%,u,u,i
Nc1nnc(-c2ccco2)s1,-13%,0%,-18%,i,2%,i
O=C(/C=C/c1ccccc1Cl)Nc1cccc(O)c1,4.5µM*,u,10%,i,-3%,i
Cc1onc(-c2ccccc2)c1C(=O)OCCOc1ccc([N+](=O)[O-])cc1[N+](=O)[O-],3%,u,13µM*,i,14%,i
Cc1c(C(=O)OCC2CCCCC2)[nH]c2c1C(=O)CC(c1ccc(F)cc1)C2 (stereo unspecified),x,x,1%,i,x,i
Cc1ccc(C(C)NC(=S)NC2CCCCC2)c(C)c1 (stereo unspecified),-4%,0%,20%,11µM*,-25%,i
COCCOC(=O)c1[nH]c2c(c1C)C(=O)CC(c1cccs1)C2 (stereo unspecified),1µM*,u,1%,i,-4%,i
CN(C(=O)COc1cc(=O)n(C)c2ccccc12)c1ccc(Cl)cc1,-10%,-2%,-2%,i,1%,i
CCOc1nc(NC2CCCC2)nc(N2CCC(C)CC2)n1,1%,-1%,18µM*,u,-15%,i
CN(Cc1ccccc1)C(=O)c1ncn(C)c1C(=O)N(C)Cc1ccccc1,3%,0%,5%,i,1%,i
Clc1ccc(-c2nc3cnccn3c2NC2CCCC2)cc1,-2%,-1%,13µM*,i,0%,i
COc1ccc(NC(=O)Nc2ccc(OCc3ccccc3)cc2)cn1,-3%,2%,3%,i,-6%,i
Cc1ccc(N2C(S)=C(C#N)C(=O)NC23CCCCC3)cc1,-6%,u,22µM*,i,1%,x
CCCCCCSc1ccc(-c2nc3cnccn3c2NC2CCCCC2)cc1,x,x,-1%,i,1%,i
O=C(Nc1nc(-c2ccccn2)cs1)c1ccco1,-11%,u,-8%,u,18µM*,i
CC(=O)c1cccc(Nc2nc(-c3cccc(C)c3)nc3ccccc23)c1,x,x,16µM*,i,x,u
Nc1ccc2nc(SCC(=O)c3ccccc3)sc2c1,0%,-1%,u,i,-25%,i
CCc1ccc(NC(=O)CSc2nccn2-c2ccc(OC)cc2)cc1,x,x,u,i,x,u
CCCCCOc1ccc(C(=O)NCC2(c3ccccc3)CCOCC2)cc1,1%,7%,-10%,i,3%,u
CCOc1ccc(N2C(=O)CC(N(CCc3ccc(OC)cc3)C(=O)c3cccc(F)c3)C2=O)cc1 (stereo unspecified),0%,-3%,-7%,i,5%,i
O/N=C/c1ccnc(SCc2ccccc2)n1,-5%,u,11µM*,i,-6%,i
COc1ccc(NC(=O)n2ncc3cc(Cl)ccc32)cc1OC,2%,-3%,11%,i,11%,i
SMILES,uPA surface inh,BCR signal inh,TDP-43 yeast inh,Abeta rescue,aSyn rescue,FUS suppressor
O=C(COc1ccc(F)cc1Cl)Nc1cccc(S(=O)(=O)N2CCCC2)c1,-6%,0%,35µM*,i,-2%,i
COc1ccc(NC(=O)N(C)C[C@H]2Oc3ccc(NC(=O)Nc4ccc(C(F)(F)F)cc4)cc3C(=O)N([C@H](C)CO)C[C@@H]2C)cc1,17%,-3%,25%,i,-1%,35µM*
CCn1nc(C)c(/C=N/NC(=O)Cn2cncn2)c1C,5%,u,-15%,i,-3%,i
Cc1nnc(SCc2ccc(Cl)cc2)c2cc3occc3n12,x,x,22%[9.22 µM],i,x,u
Cc1ccccc1-n1nnnc1Sc1nnnn1-c1ccccc1,-20%,u,u,i,14%,i
COc1ccc(NC(=O)CC2(CC(=O)O)CCCC2)cn1,0%,3%,13µM*,i,4%,i
CC(C)(C)c1cc(C(=O)Nc2ccc(F)cc2)n(Cc2ccc(F)cc2)n1,u,u,20µM*,u,-11%,i
CCN(c1cccc(C)c1)C(CNS(=O)(=O)c1ccccc1)c1ccccc1 (stereo unspecified),x,x,23%,i,x,i
O=C(Nc1cc(Cl)ccc1-n1cncn1)c1ccc([N+](=O)[O-])o1,u,u,14µM*,i,-28%,i
COc1ccc(/C=C/C(=O)N2CCN(S(=O)(=O)c3ccccc3Br)CC2)cc1OC,1%,u,22µM*,i,u,u
COc1ccccc1N1CCN(C(=O)c2ccc3[nH]c(C)c(C)c3c2)CC1,u,u,19%,x,15%,u
Cc1c(C(=O)Nc2ccc(F)cc2F)sc2nc3n(c(=O)c12)N=C(c1ccccc1)CS3,x,8%,26%,i,x,i
Cn1c(NCc2ccco2)nc2ccccc21,x,7%,-8%,i,-2%,i
CCc1ccc(N2C(=O)Cc3c2nc(N)c(C#N)c3N)cc1,-5%,-1%,0%,i,-6%,25µM*
O=C(c1ccc2ccccc2c1)c1c[nH]cc1-c1ccccc1,-1%,u,6%,i,0%,i
Cc1cc(C(=O)CSc2nnc(Cc3ccccc3)o2)c(C)n1Cc1ccc2c(c1)OCO2,1%,u,8%,i,-3%,i
CC(=O)Nc1ccc(Nc2cc(C)nc3c(-c4ccc(Cl)cc4)cnn23)cc1,-11%,10%,3.2µM*,i,0%,x
Cc1ccccc1-n1c(-c2ccc3ccccc3n2)n[nH]c1=S,11%,u,23%,i,-1%,i
Cc1ccc(CS(=O)(=O)c2ncn[nH]2)cc1,0%,7%,-17%[1.82 µM],i,2%,i
Clc1c(CSc2nc3ccccc3o2)nc2ccccn12,11%,u,u,i,6%,i
O=C(O)C1C2C=CC(C2)C1C(=O)NCc1ccc(Cl)c(Cl)c1 (stereo unspecified),0%,2%,20µM*,i,1%,i
COc1ccccc1N1CCN(C(=O)c2nc(SC)ncc2Cl)CC1,x,x,35µM*,i,x,i
Cc1cccc2sc(N(Cc3cccnc3)C(=O)COc3ccccc3)nc12,x,u,11µM*,i,x,i
COc1ccc(CSCC(=O)N/N=C/c2ccc(OCC(=O)NCc3ccco3)cc2)cc1,3%,3%,9%,i,-12%,i
Cn1/c(=N/N=C/c2ccccn2)sc2ccccc21,-3%,u,4%,i,-3%,i

# Screening results (PubChem)
